Laboratory results taken from ChEMBL document CHEMBL3988442, “University of Dundee, Small-Polar-MMV Screening Library” (2021).
About 13,000 (27%) of roughly 48,000 compounds showed an effect of 50% or more. This is one part of the list.

Each molecule was assayed on Wolbachia pipientis (assay: Anti-Wolbachia Cell-Based Screen). Details: 5 µM.
Assay type: functional
Parameters: scale not given: in the data most compounds retested in dose-response had high values
For `COc1ccc2c(c1)nc1n2[C@@H](CN(C2CCC2)C2CCC2)COC1`, the “Percent Effect” value was -7.437%. In the case of `COCC1CN(Cc2ccc(C)o2)Cc2cn(C)nc21.O=C(O)C(F)(F)F.O=C(O)C(F)(F)F` (stereo not given), the “Percent Effect” value is reported as -19.49%. In the case of `OCCCNc1cccc(COC2CCCCC2)c1`, the “Percent Effect” value is reported as 117.5%. In the case of `Cc1cc(CN(C2CC2)C(C)C(C)C)no1` (stereo not given), the “Percent Effect” value is reported as 5.492%. For `CCCN1CCCC1c1ccc(C(=O)N2CCOCC2)s1` (stereo not given), the “Percent Effect” value was -8.147%. For `CCc1ccccc1OCCN(C)C(=O)CN1CCCC1`, the “Percent Effect” value was -0.4334%. With `Cc1cnc(CN2CCC(N(C)Cc3nnc(C4CC4)n3C)C2)cn1` (stereo not given) the “Percent Effect” value was -1.467%. For `Cc1cc(N(C)CCN(C)C2CCCC2)n2nc(C)cc2n1`, the “Percent Effect” value was 9.952%. `Cc1nnc(NC(=O)NCc2ccc(N3CCOCC3)nc2)s1` was tested, and the “Percent Effect” value was 89.19%. With `COCCNc1ccccc1CNC(=O)NCc1nc(C)c(C)s1` the “Percent Effect” value was -3.267%. With `COCCCNC(=O)c1cn(C(C)C)cc2c(=O)[nH]nc1-2` the “Percent Effect” value was 104.5%. `Cc1csc(C2CCCCN2C(=O)c2cc(C(C)C)[nH]n2)n1` (stereo not given) was tested, and the “Percent Effect” value was 109.6%. `CN1CCCN(C(=O)NCCNc2ncccc2C#N)CC1` was tested, and the “Percent Effect” value was -11.99%. `O=C(CCOc1cccc(Cl)c1)N1CCN(c2cnccn2)CC1` was tested, and the “Percent Effect” value was 103.8%. With `N#Cc1ccc(N2CCC3(CC2)CC(N2CCOCC2)CO3)cc1.O=C(O)C(F)(F)F` (stereo not given) the “Percent Effect” value was 99.84%. With `CN1CCN(C(=O)c2cnsn2)c2cc(F)ccc21` the “Percent Effect” value was 151.8%. With `CCCS(=O)(=O)N1CCN(c2cc(-n3nc(C)cc3C)nc(C)n2)CC1` the “Percent Effect” value was 56.72%. `CN(C)c1ncc2c(n1)CCCC2NC(=O)C1CC1` (stereo not given) was tested, and the “Percent Effect” value was 13.73%. In the case of `Cc1nc(C)n(CC2CCCCN2CC(=O)Nc2nncs2)n1` (stereo not given), the “Percent Effect” value is reported as -8.145%. With `COC(=O)CN(C(=O)c1ccoc1)c1cccc(F)c1` the “Percent Effect” value was 2.098%. With `Cc1nc(C)c(CC(=O)NCc2ccccc2F)s1` the “Percent Effect” value was 8.727%. `NC(=O)C1CCN(C(=O)CCSCc2ccc(Cl)c(Cl)c2)CC1` was tested, and the “Percent Effect” value was 148.4%. For `CS(=O)(=O)NC1CCN(C(=O)CCn2cccn2)CC1`, the “Percent Effect” value was -7.028%. For `Cc1cnn(CCCN2C(=O)CCc3ccccc32)c1`, the “Percent Effect” value was 16.17%. With `Cc1ccc(NCCNC(=O)C2Cc3cc(C)c(C)cc3O2)nn1` (stereo not given) the “Percent Effect” value was -19.52%. With `O=S(=O)(NCC1(O)CCOc2ccccc21)c1ccccc1F` (stereo not given) the “Percent Effect” value was 0%. With `CCN(CC)CCNC(=O)c1nn(CC)cc1Cl` the “Percent Effect” value was 13.81%. `CC(C)(C)c1oc(C(N)=O)cc1CN1CCCCC(N)C1` (stereo not given) was tested, and the “Percent Effect” value was -6.99%. In the case of `CCc1ccsc1C(=O)N1CCN(CCN2C(=O)CCC2=O)CC1`, the “Percent Effect” value is reported as 117.8%. In the case of `CC(C)N1CCC(C(=O)N2CCN(c3cccc(C(=O)O)c3)CC2)CC1`, the “Percent Effect” value is reported as 106.6%. With `COC1CCN(S(=O)(=O)N2C[C@H](c3ccccc3)[C@@H](N)C2)CC1` the “Percent Effect” value was -9.837%. In the case of `CCN1CC(CN(C)Cc2nc(-c3ccoc3)oc2C)CC1=O` (stereo not given), the “Percent Effect” value is reported as 101.6%. For `CN(Cc1ccco1)C(=O)NCc1ccnc(SC(C)(C)C)c1`, the “Percent Effect” value was 12.7%. In the case of `CCC(C#N)NC(=O)CCNC(=O)C(C)(C)C` (stereo not given), the “Percent Effect” value is reported as -9.888%. In the case of `CC(O)CN(C)C(=O)Nc1ccn(-c2cccc(C(F)(F)F)c2)n1` (stereo not given), the “Percent Effect” value is reported as -1.587%. With `Cc1cc(CN[C@@H](C)C(N)=O)c(C)s1` the “Percent Effect” value was 8.124%. For `CNC(=O)NC(=O)CN1CCN(CC2CC2)c2ccccc21`, the “Percent Effect” value was 5.416%. `CNC(=O)[C@@H](c1ccccc1F)N1CCC[C@H]1C(=O)NC1CCOCC1.Cl` was tested, and the “Percent Effect” value was 3.155%. With `CCOc1ccc(CN2CCN(C(=O)c3ccc(C)n3C)CC2)cc1` the “Percent Effect” value was 6.046%. `N#Cc1cccnc1NCCNC(=O)N1CCCC(N2CCCC2)C1` (stereo not given) was tested, and the “Percent Effect” value was 15.17%. For `CCCC(C)Sc1nnnn1C1CCOCC1` (stereo not given), the “Percent Effect” value was -26.91%. `CC(C)NC(=O)c1ccc2c(c1)nc1n2CCN(c2ccccc2)C1` was tested, and the “Percent Effect” value was 20.1%. With `Cc1occc1C(=O)NCC(O)c1ccc(Cl)s1` (stereo not given) the “Percent Effect” value was -1.514%. In the case of `Cc1nn(C)cc1CN1CCC(c2ncc(Cl)cc2S(C)(=O)=O)CC1`, the “Percent Effect” value is reported as 110.1%. `CC(C#N)CN(C)Cc1cc(Cl)cc2cccnc12` (stereo not given) was tested, and the “Percent Effect” value was -4.416%. In the case of `Cc1csc(CN2CC[C@H]3C(=O)N(c4cccnc4)CCO[C@H]3C2)n1`, the “Percent Effect” value is reported as 6.542%. `CS(=O)(=O)NC1CCN(C(=O)COCc2ccccc2)CC1` was tested, and the “Percent Effect” value was -3.192%. `CC(=O)c1cc(CC(=O)NCc2c(F)cccc2F)cs1` was tested, and the “Percent Effect” value was -9.682%. For `Cc1ccc2c(n1)N(CCn1cccn1)CCN(S(C)(=O)=O)C2.O=C(O)C(F)(F)F`, the “Percent Effect” value was 91.26%. With `COc1cccc(CN2CCCC3(CCN(C(=O)N4CCCC4)C3)C2)c1.O=C(O)C(F)(F)F` (stereo not given) the “Percent Effect” value was 81.34%. In the case of `C=C(C)CNC(=O)C1CCC(=O)N(C2CCCC2)C1` (stereo not given), the “Percent Effect” value is reported as 15.65%. In the case of `CC(C)N1CCc2c(C(=O)N3CCOCC3)nn(C)c2C1.O=C(O)C(F)(F)F`, the “Percent Effect” value is reported as 113.7%. `Cc1nn(C)c(Cl)c1C1CCCN1C(=O)c1cnccn1` (stereo not given) was tested, and the “Percent Effect” value was 91.27%. In the case of `CNC(=O)C1Cn2ccnc2C2(CCN(C(=O)NC3CCCC3)CC2)O1` (stereo not given), the “Percent Effect” value is reported as 96.32%. With `N#Cc1cccnc1N1CCN(C(=O)CCC(=O)c2cccs2)CC1` the “Percent Effect” value was 2.306%. `c1ccc2c(Cc3nnc([C@H]4CCNC4)o3)c[nH]c2c1` was tested, and the “Percent Effect” value was -7.413%. In the case of `CN(Cc1ccccn1)C(=O)c1cc(CN2CCC(O)CC2)on1`, the “Percent Effect” value is reported as -20.11%. `O=C(CCNC(=O)c1ccoc1)Nc1ccc(F)cc1F` was tested, and the “Percent Effect” value was -4.684%. In the case of `COc1ccccc1CN1CC[C@H](c2nnc(-c3cncn3C)o2)C1`, the “Percent Effect” value is reported as -5.308%. In the case of `CCCc1nc(C)c(C(=O)NCC2CCN(C3CC3)C2)s1` (stereo not given), the “Percent Effect” value is reported as 9.564%. `Cc1ccc(N2CCC3(CCN(Cc4ccccn4)CC3)CC2)nn1` was tested, and the “Percent Effect” value was 3.728%. With `O=C(O)C(F)(F)F.O=S(=O)(C1CC1)N1CCO[C@@H]2CN(Cc3cccs3)C[C@@H]2C1` the “Percent Effect” value was 3.839%. `OC(COCc1cccs1)CSc1nnc2ccccn12` (stereo not given) was tested, and the “Percent Effect” value was 9.754%. With `CC(=O)N1CCC(C(=O)N(CC(F)F)c2cccc(Cl)c2)CC1` the “Percent Effect” value was 3.709%. `O=C(c1cc[nH]n1)N(Cc1ccccc1)CC1CCC1` was tested, and the “Percent Effect” value was -1.584%. With `NC(=O)C1=NC2=NS(=O)(=O)c3ccccc3N2N1Cc1ccc(Br)cc1` the “Percent Effect” value was 9.157%. For `Cc1cccc(C(=O)NCCNS(=O)(=O)c2cccs2)c1C`, the “Percent Effect” value was -10.16%. With `Cc1oc(-c2ccoc2)nc1CN1CCCCC1CCn1cccn1` (stereo not given) the “Percent Effect” value was 3.711%. With `COc1cc(C(=O)NCc2cc(N3CCOCC3)ncn2)ccn1` the “Percent Effect” value was 5.956%. With `Cc1ncsc1CN1C[C@H]2CC[C@@H]1CN(Cc1ccccc1)C2` the “Percent Effect” value was 1.915%. For `CC(=O)NCc1nnc2n1CCN(c1ncnc3c1CCC3)CC2`, the “Percent Effect” value was -4.362%. For `CC(Cn1cccn1)NC(=O)NCc1ccccn1` (stereo not given), the “Percent Effect” value was -2.779%. For `Cc1nnc(NC(=O)CN(C)CC2CCCN2c2cccnn2)s1` (stereo not given), the “Percent Effect” value was -3.874%. With `O=C(C1CCCC1)N1CCn2c(nnc2C2CCCNC2)C1` (stereo not given) the “Percent Effect” value was 107.7%. `N#CCCN(Cc1cccnc1)C(=O)c1ccc(OCC2CC2)cc1` was tested, and the “Percent Effect” value was -3.781%. In the case of `Cc1noc(C)c1-c1n[nH]c2c1CN(S(=O)(=O)c1ccsc1)CC2`, the “Percent Effect” value is reported as 10.76%. `Cc1cccc(CN2CCc3ncnc(N4CCOCC4)c3CC2)n1.O=C(O)C(F)(F)F` was tested, and the “Percent Effect” value was -7.957%. For `CN1CCOC(CNCc2coc(-c3cccc(Cl)c3)n2)C1` (stereo not given), the “Percent Effect” value was 93.12%. With `Cc1ccc(C(=O)N2CCC3(CCC(=O)N(CCN(C)C)C3)CC2)nc1` the “Percent Effect” value was 13.38%. With `CN1N=C(C(=O)N2CCCC(CCc3cccc(F)c3)C2)CCC1=O` (stereo not given) the “Percent Effect” value was -39.97%. For `O=C(CN1CCC2(CCCN(CCO)C2=O)C1)NCCc1ccccc1` (stereo not given), the “Percent Effect” value was 3.055%. With `COCCn1c2c(ccc1=O)CCN(C(=O)NC1CC1)CC2` the “Percent Effect” value was 105.3%. In the case of `CN(Cc1ccncc1)C(=O)c1ccc2c(c1O)OC(C)(C)C2`, the “Percent Effect” value is reported as -3.741%. With `O=C1CCc2cc(OCCN3CCc4cncnc4C3)ccc2N1` the “Percent Effect” value was 28.97%. With `NC(=O)C1(Cc2ccc(-c3ccccc3)cc2)CCCNC1` (stereo not given) the “Percent Effect” value was 155.7%. `COc1ncccc1C(=O)N1CCC(c2nc3c(C)cccc3[nH]2)CC1` was tested, and the “Percent Effect” value was -11.64%. `CCN(C(=O)CN1CCCC1Cc1ccccc1)c1ccccc1` (stereo not given) was tested, and the “Percent Effect” value was 22.38%. In the case of `O=C(O)C(F)(F)F.O=C(c1ccccc1)N1CCS(=O)(=O)[C@@H]2CCNCC[C@@H]21`, the “Percent Effect” value is reported as -7.979%. In the case of `CCOC(=O)CCNC(=O)N1CCCC(CNC(=O)c2ccco2)C1` (stereo not given), the “Percent Effect” value is reported as 4.582%. For `COc1cc2c(cc1CNCc1ccnc(-n3cccn3)c1)OC(C)C2.Cl` (stereo not given), the “Percent Effect” value was -0.5391%. For `NC(=O)CN1CC2(CCC1=O)CCN(Cc1ccc(Cl)c(F)c1)CC2`, the “Percent Effect” value was 13.87%. With `CC(C)C(NCc1ccc(Cn2cncn2)cc1)c1ccccc1` (stereo not given) the “Percent Effect” value was 124.9%. For `Cn1ccc(C(=O)N2CCC3(CCC(=O)N(C4CCCC4)C3)CC2)n1`, the “Percent Effect” value was 5.203%. For `OCCOCCN1CCCC1c1cccc(Cl)c1` (stereo not given), the “Percent Effect” value was -3.053%. `Cc1ccc(N2CCCC3(CCN(C(=O)NC4CCCC4)C3)C2)nn1` (stereo not given) was tested, and the “Percent Effect” value was 1.477%. `CCOc1ccc(NC(=O)NC2CCc3[nH]ncc3C2)cn1` (stereo not given) was tested, and the “Percent Effect” value was -9.557%. With `COC(=O)N1CCCCC1C(=O)N1CCN(c2ncccc2C)CC1` (stereo not given) the “Percent Effect” value was -6.544%. In the case of `CCCSc1ncccc1C(=O)NCc1ccc(N(C)C)cc1`, the “Percent Effect” value is reported as 112.3%. In the case of `COCC(C)NC(=O)Nc1cc(-c2ccccc2C)nn1CCO` (stereo not given), the “Percent Effect” value is reported as -26.76%. With `CN(C)Cc1nc(C(C)(C)NC(=O)c2cccc3ccccc23)no1` the “Percent Effect” value was -8.122%. In the case of `CC(C)Cn1[nH]cc/c1=N\C(=O)CN1CCOC(Cn2cccn2)C1` (stereo not given), the “Percent Effect” value is reported as 19.87%. For `O=C(NCc1ccnc(C2CCCOC2)n1)c1cccs1` (stereo not given), the “Percent Effect” value was 112.2%. With `CCC(C)N(Cc1cc(C)n[nH]1)Cc1ccccc1Cl` (stereo not given) the “Percent Effect” value was 4.348%. For `O=C(c1ccco1)N1CCc2onc(CN3CCCC3)c2C1`, the “Percent Effect” value was -15.89%. With `COC(=O)CN1CCN(c2nc3c(s2)c(C)nn3C)C(C)C1=O` (stereo not given) the “Percent Effect” value was -10.29%.
